Many of the other results were omitted from the sample, so hits are more common in it than they were.
CD40 NFkB inh: CD40 pathway inhibition in BL2 cells; BL2 NF-kB luciferase reporter, CD40L-induced, 4 h; inhibition, % at 10 µM; hit rate 0.94% among 83,000;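 active = mean inhibition of at least 50% with a set share of replicates also reaching that level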;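 also: 0% = neutral control wells and 100% = IKK inhibitor VII at 50 µM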
The depositor's hits bear a star; + = active, no number; ! = not active in a repeat; [ ] = another dose, or the depositor's remark.

SMILES	CD40 NFkB inh
CC(NCCc1ccc(O)cc1)C(O)c1ccc(O)cc1 (stereo not given)	-1
C[C@@H]1CN([C@@H](C)CO)C(=O)c2cccc(NS(=O)(=O)c3cccs3)c2O[C@@H]1CN(C)Cc1ccc2c(c1)OCO2	-11[25 µM]
CCS(=O)(=O)Nc1ccc2c(c1)C(=O)N(C)C[C@H](OC)[C@@H](C)CN(CC1CCCC1)[C@@H](C)CO2	6
CCS(=O)(=O)Nc1ccc(NC(C)=O)cc1	-9
N#Cc1cccc(-c2ccc(C3[C@@H]4CN(C(=O)C5CC5)C[C@H]3N4)cc2)c1 (stereo not given in full)	76*!
CCCC(=O)Nc1nc2ccc(OC)cc2s1	-59
O=C(C1CCC1)N1C[C@H]2[C@@H](c3ccccc31)[C@H](CO)N2C(=O)c1ccccc1	3
O=C(C[C@H]1C[C@H]2c3cc(NC(=O)C4CCOCC4)ccc3O[C@H]2[C@@H](CO)O1)NCc1cc(F)ccc1F	1[25 µM]
O=C(Nc1ccc2[nH]ccc2c1)c1cccs1	-56
O=C(C1CCCC1)N1C[C@@H]2N[C@H](C1)C2c1ccc(-c2cccc(F)c2)cc1 (stereo not given in full)	8
COCC(=O)N1CC2(CCN(Cc3cccnc3)CC2)c2c(n(C)c3cc(OC)ccc23)[C@H]1CO	-9[25 µM]
CC(C)=NNc1ncnc2nc[nH]c12	-17
CC(=O)N1[C@H](CO)[C@H](c2ccccc2)C12CN(S(=O)(=O)c1ccccc1)C2	-11[25 µM]
CO[C@@H]1CC[C@@H]2CCN(C)C(=O)CCCN(C)C(=O)c3cc(C#N)ccc3OC[C@@H]1O2	2[25 µM]
CC(=O)N(C[C@H]1N[C@H](CO)[C@@H]1c1ccc(-c2cccc(F)c2)cc1)C1CCCC1	4[25 µM]
O=C(Nc1nc2nc(-c3ccccc3)cc(-c3ccccc3)n2n1)c1ccco1	27
O=C(C1CCCC1)N1C[C@@H]2[C@H](c3ccccc31)[C@H](CO)N2C(=O)c1ccccc1	10
C[C@@H]1CCCCO[C@H](CN(C)Cc2ccc(C(F)(F)F)cc2)[C@@H](C)CN([C@@H](C)CO)C(=O)c2cc(NC(=O)Nc3cccc4ccccc34)ccc2O1	51*[25 µM]
COc1cc2c3nnc(-c4ccccc4)c-3cn(Cc3ccc(F)cc3)c2cc1OC	55*
COc1ccc(C(=O)Nc2ccc(N3CCOCC3)cc2)cc1S(=O)(=O)N1CCOCC1	17*
Cc1cc(C)c2c(N)c(C(=O)NN)sc2n1	-14
COCCn1c(C)cc(C(=O)COC(=O)c2ccc(Cl)c(S(N)(=O)=O)c2)c1C	21*
Cc1noc(C)c1NC(=O)N1C[C@@H](O)COC[C@@H]2O[C@H](CC(=O)N3CCc4ccccc4C3)CC[C@H]21	-1[25 µM]
O=[N+]([O-])c1cccc2cnccc12	11
COCC(C)n1c(C)cc(C(=O)COc2ccc(N(C)S(=O)(=O)c3ccc(NC(C)=O)cc3)cc2)c1C (stereo not given)	-7
SMILES	CD40 NFkB inh
CO[C@@H]1CN(C)C(=O)c2ccc(NC(=O)C3CC3)cc2OC[C@@H](C)N(Cc2cccnc2)C[C@@H]1C	-4
O=C(C[C@H]1CC[C@@H]2[C@H](COC[C@H](O)CN2C(=O)c2cnccn2)O1)N1CCN(c2ccccc2)CC1	6[25 µM]
Cc1nc(NCc2ccco2)c2c(C)c(C)sc2n1	49*
CC(C)(C)[S@](=O)N1Cc2cc(C(=O)NCC(F)(F)F)nc(-c3cccc(-c4cccc(F)c4)c3)c2[C@@H]1CCO	80*[25 µM]
O=C(O)CC/C=C/CC1COC(c2ccccc2Cl)OC1c1ccccc1O (stereo not given)	-18[25 µM]
Oc1ccc(CN2CCN(c3ccccc3)CC2)c2cccnc12	-13
Cn1c(SC/C=C/c2ccccc2)nnc1-c1cccnc1	5
Cc1nc(-c2ccc(F)cc2)c(CC(=O)N(C)CC(=O)Nc2ccccc2Br)s1	40
C[C@H](CO)N1C[C@H](C)[C@H](CN(C)C(=O)c2ccncc2)OCCCC[C@H](C)Oc2ccc(NS(=O)(=O)c3cccs3)cc2C1=O	-12[25 µM]
O=C(C1CC1)N1C[C@@H]2N[C@H](C1)C2c1ccc(-c2cccc(F)c2)cc1 (stereo not given in full)	60*!
O=c1[nH]c(C(F)(F)F)nc2ccccc12	-8
O=C(Nc1ccc2c(c1)OCCO2)c1ccc2ccccc2n1	-42
COc1ccc(C#Cc2ccc3c(c2)O[C@@H](CN(C)C(=O)CN2CCOCC2)[C@@H](C)CN([C@@H](C)CO)S3(=O)=O)cc1	-4[25 µM]
O=C1CCCCC1Sc1nnc(-c2ccc3c(c2)OCO3)o1 (stereo not given)	95*
O=C(O)c1ccccc1O	4
CCOC(=O)NCC(Cc1ccc(OCCc2nc(-c3ccccc3)oc2C)cc1)N/C(C)=C/C(=O)c1ccc(C(F)(F)F)cc1 (stereo not given)	25[25 µM]
Cc1ccc(C)c(C(=O)NCCN(C)C)c1	7
O=C(C1CCCC1)N1C[C@@H]2N[C@H](C1)C2c1ccc(/C=C/c2ccccc2)cc1 (stereo not given in full)	49*!
C[C@H](CO)N1C[C@H](C)[C@H](CN(C)Cc2ccccc2)Oc2ccc(NC(=O)c3ccncc3)cc2C1=O	-3
CCN(CC)CCNc1ccnc2cc(Cl)ccc12	-7
NCc1c(O)ccc2ccccc12	-3
COc1ccc(S(=O)(=O)N(C)C[C@H]2OCc3ccccc3-c3c(n(C)c4ccccc34)C(=O)N([C@H](C)CO)C[C@H]2C)cc1	4
CCC(=O)N1[C@H](C(=O)N2CCCCC2)[C@@H](CO)[C@@H]2Cn3c(ccc(-c4ccccc4)c3=O)[C@@H]21	-8[25 µM]
Cc1cc(Nc2cccc([N+](=O)[O-])c2)n2c(nc3ccccc32)c1C#N	78*
Cc1ccccc1S(=O)(=O)N1[C@@H](C#N)[C@H](c2ccc(C#CC3CCCC3)cc2)[C@@H]1CO	-5
SMILES	CD40 NFkB inh
c1ccc(-c2nc3ccccc3s2)nc1	-84
O=C1CNC[C@@H]2[C@@H](c3ccc(C4=CCCC4)cc3)[C@H](CO)N12	-16[25 µM]
COc1ccc(C(=O)ON=C2CCN(C)CC2)cc1	11
COc1ccc(S(=O)(=O)Nc2ccc3c(c2)C(=O)N([C@H](C)CO)C[C@@H](C)[C@H](CN(C)C(=O)Nc2ccc(C(F)(F)F)cc2)OCCCC[C@@H](C)O3)cc1	5
C[C@H](CO)N1C[C@H](C)[C@H](CN(C)S(=O)(=O)CC(F)(F)F)OCc2ccccc2-c2c(n(C)c3ccccc23)C1=O	4[25 µM]
CCCC(=O)O[C@]1(C(=O)COC(C)=O)CC[C@H]2[C@@H]3C[C@H](F)C4=CC(=O)C=C[C@]4(C)[C@@]3(F)[C@@H](O)C[C@@]21C	56*
Cc1nc(Nc2nc3ccccc3o2)nc2c1CCC2	+
COc1ccc(CN(C)C[C@@H]2Oc3ccc(NC(=O)Nc4c(C)noc4C)cc3C(=O)N([C@H](C)CO)C[C@H]2C)cc1	-2[25 µM]
N#C[C@H]1[C@@H](c2ccc(C#Cc3ccccc3F)cc2)[C@@H](CO)N1C(=O)C1CCC1	8
O=S(=O)(NCCc1nc2ccccc2[nH]1)c1ccccc1	9
O=C(Cc1cccc2ccccc12)NC1CCCCCC1	-14

Bioassay records (PubChem BioAssay)
